The target of experiment [1] is Cytochrome P450 2C19 (Homo sapiens) (UniProt P33261). As to the kind of experiment: Cytochrome P450 Family 2 Subfamily C Member 19 (CYP2C19) small molecule antagonists: luciferase reporter qHTS assay (AID 1671197). Further: nearly all actives have a fitted effect of over 65% in size. The method in brief:
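Compounds were tested on CYP2C19 activity via proluciferin conversion to luciferin. The 37C, 1 h reaction followed NADPH addition; detection reagent stopped it.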
(In a reporter assay the amount or activity of a reporter protein is the signal.)

Experiment [2] addresses Cytochrome P450 2C9 (Homo sapiens) (UniProt P11712). As to the kind of experiment: Cytochrome P450 Family 2 Subfamily C Member 9 (CYP2C9) small molecule antagonists: luciferase reporter qHTS assay (AID 1671198). Further: nearly all actives have a fitted effect of over 50% in size. The method in brief:
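CYP2C9 activity was measured with a P450-Glo proluciferin substrate. Enzyme–substrate mix was held with compound for 10 min at room temperature, then NADPH regeneration solution was added for 1 h at 37C. Luciferin product was read as luminescence.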

Experiment [3] deals with Cytochrome P450 1A2 (Homo sapiens) (UniProt P05177). The experiment can be described thus: Cytochrome P450 Family 1 Subfamily A Member 2 (CYP1A2) small molecule antagonists: luciferase reporter qHTS assay (AID 1671199). Further: nearly all actives have a fitted effect of over 50% in size. A digest of the protocol:
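Read-out is luminescence from luciferin detection reagent (20 min) proportional to CYP1A2 activity; compounds in DMSO preincubated 10 min with enzyme and proluciferin substrate, then NADPH regeneration solution, 1 h, room temperature.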

The target in experiment [4] is Voltage-gated inwardly rectifying potassium channel KCNH2 (Homo sapiens) (UniProt Q12809). The experiment can be described thus: Human Ether-a-go-go-Related Gene (hERG) channel small molecule antagonists: fluorescence cell-based qHTS assay (AID 1671200). Further: nearly all actives have a fitted effect of over 50% in size. The method in brief:
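In this thallium-flux screen, overnight-cultured U2OS cells bearing the channel are dye-loaded in darkness for an hour, rested 10 min at room temperature, and then monitored kinetically at 480/540 nm for two minutes post-stimulus.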
In general terms: The hERG channel carries a current that helps repolarise heart muscle cells.

The target of experiment [5] is Cytochrome P450 3A4 (Homo sapiens) (UniProt P08684). The experiment can be described thus: Cytochrome P450 Family 3 Subfamily A Member 4 (CYP3A4) small molecule antagonists: luciferase reporter qHTS assay (AID 1671201). Further: nearly all actives have a fitted effect of over 50% in size. The method in brief: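 CYP3A4 activity was followed with a P450-Glo proluciferin substrate. Test compounds in DMSO were preincubated 10 min; NADPH regeneration then ran 1 h, and light output was read 20 min after detection reagent.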
Chain of Cytochrome P450 3A4 (Homo sapiens) (P08684 whole entry, looked up): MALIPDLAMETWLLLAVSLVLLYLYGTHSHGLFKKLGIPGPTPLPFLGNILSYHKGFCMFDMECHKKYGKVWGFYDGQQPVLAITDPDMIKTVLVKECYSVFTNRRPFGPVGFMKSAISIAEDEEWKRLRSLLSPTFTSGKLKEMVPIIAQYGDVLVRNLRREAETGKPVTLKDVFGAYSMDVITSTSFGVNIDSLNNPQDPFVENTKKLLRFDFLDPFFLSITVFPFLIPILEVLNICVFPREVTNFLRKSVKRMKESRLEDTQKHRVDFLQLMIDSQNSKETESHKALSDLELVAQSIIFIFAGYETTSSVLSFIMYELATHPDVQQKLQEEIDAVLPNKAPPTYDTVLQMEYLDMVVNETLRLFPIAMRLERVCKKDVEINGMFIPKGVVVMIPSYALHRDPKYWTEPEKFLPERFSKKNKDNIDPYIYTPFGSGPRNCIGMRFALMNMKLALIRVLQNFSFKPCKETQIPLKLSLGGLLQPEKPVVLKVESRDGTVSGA

The values that follow come from PubChem BioAssay (Tox21).

SMILES strings stand for the structures. Several values for one entry are separate records, joined by “and”; a condition that tells them apart may be missing. Identical values can stand only once. Records with an inconclusive call do not appear. More than one record can exist for a structure, and the calls need not agree. Activity calls are given as the source filed them. The call rests on the fitted dose curve; in most records, active means well fitted curve in the direction sought with a large enough effect in the repeat runs; inconclusive means weak or mixed curves; inactive means no such curve, though single readings can be large; an effect the other way counts as inactive or inconclusive.
Potency means the concentration at half of the fitted maximal effect.

Chain of Cytochrome P450 2C19 (Homo sapiens) (P33261 whole entry, looked up): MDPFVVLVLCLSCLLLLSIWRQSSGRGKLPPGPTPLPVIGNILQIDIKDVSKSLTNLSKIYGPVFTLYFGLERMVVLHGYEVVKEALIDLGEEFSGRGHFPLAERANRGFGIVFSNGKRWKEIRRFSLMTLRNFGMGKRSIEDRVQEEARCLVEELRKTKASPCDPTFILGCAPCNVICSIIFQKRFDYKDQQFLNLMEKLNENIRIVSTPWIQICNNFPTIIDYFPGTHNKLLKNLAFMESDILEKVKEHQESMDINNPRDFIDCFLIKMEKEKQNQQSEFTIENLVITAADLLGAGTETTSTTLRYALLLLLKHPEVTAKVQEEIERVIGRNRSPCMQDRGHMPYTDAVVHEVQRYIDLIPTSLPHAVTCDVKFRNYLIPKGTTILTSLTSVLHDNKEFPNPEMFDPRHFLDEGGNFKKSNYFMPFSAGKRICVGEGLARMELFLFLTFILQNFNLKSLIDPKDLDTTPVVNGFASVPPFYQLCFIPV
Chain of Voltage-gated inwardly rectifying potassium channel KCNH2 (Homo sapiens) (Q12809 whole entry, looked up): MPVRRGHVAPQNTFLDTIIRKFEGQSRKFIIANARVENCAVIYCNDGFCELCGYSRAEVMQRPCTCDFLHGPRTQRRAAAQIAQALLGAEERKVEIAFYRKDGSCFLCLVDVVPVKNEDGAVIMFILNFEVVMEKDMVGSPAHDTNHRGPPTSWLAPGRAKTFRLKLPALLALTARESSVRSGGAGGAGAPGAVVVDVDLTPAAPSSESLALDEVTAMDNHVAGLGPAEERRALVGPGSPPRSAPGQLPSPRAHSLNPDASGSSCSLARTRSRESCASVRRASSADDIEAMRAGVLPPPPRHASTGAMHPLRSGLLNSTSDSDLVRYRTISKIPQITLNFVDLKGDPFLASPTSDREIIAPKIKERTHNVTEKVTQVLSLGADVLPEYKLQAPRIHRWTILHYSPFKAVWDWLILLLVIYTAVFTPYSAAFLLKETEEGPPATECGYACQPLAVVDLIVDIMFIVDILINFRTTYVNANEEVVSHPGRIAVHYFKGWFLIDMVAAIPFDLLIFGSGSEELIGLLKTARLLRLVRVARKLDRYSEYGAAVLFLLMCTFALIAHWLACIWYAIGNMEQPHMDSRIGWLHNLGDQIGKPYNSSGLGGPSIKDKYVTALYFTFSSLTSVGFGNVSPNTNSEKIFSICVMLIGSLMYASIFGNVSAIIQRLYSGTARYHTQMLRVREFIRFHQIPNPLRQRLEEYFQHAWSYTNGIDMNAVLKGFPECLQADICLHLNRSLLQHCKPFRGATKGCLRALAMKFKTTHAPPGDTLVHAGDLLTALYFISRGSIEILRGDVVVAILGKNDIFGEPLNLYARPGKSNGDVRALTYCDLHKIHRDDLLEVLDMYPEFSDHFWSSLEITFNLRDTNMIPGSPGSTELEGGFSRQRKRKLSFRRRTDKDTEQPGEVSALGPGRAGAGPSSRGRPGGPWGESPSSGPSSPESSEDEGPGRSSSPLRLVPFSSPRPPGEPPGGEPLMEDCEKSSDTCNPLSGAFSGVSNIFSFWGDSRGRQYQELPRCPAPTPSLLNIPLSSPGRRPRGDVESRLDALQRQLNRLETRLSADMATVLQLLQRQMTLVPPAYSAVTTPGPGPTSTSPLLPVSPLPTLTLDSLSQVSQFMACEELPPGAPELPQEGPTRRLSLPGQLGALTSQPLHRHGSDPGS
Chain of Cytochrome P450 2C9 (Homo sapiens) (P11712 whole entry, looked up): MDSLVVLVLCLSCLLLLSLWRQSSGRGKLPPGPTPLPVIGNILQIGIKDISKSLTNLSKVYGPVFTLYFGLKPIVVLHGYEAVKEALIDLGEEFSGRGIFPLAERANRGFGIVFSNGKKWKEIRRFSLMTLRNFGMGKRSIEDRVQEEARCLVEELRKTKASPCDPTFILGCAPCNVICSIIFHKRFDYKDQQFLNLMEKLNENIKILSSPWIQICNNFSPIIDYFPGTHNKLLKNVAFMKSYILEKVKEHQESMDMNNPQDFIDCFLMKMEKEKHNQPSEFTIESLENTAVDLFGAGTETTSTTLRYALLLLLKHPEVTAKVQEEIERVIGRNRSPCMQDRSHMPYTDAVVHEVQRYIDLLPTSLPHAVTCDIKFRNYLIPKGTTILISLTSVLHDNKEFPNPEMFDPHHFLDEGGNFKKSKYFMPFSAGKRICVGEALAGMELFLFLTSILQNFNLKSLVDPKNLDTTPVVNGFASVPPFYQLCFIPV
Chain of Cytochrome P450 1A2 (Homo sapiens) (P05177 whole entry, looked up): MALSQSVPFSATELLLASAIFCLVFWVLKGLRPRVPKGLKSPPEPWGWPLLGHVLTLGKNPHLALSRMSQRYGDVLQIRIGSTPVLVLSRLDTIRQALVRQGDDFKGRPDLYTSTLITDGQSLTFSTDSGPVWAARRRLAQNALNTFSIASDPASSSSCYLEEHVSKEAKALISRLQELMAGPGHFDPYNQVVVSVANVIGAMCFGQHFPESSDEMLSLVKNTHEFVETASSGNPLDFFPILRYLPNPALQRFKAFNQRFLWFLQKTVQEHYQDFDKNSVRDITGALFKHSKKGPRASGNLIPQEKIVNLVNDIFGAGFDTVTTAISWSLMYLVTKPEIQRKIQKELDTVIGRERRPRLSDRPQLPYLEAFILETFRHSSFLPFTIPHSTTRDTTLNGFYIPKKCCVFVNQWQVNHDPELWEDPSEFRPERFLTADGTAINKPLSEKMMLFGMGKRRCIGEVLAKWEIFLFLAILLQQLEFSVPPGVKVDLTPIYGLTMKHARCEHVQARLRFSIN

Regarding `O=C(O)c1nc(Cl)ccc1Cl`, the Potency result in experiment [1], in experiment [2], in experiment [3], in experiment [4] and in experiment [5] was “inactive” throughout.

As for `O=c1[nH]c(=O)n(Cl)c(=O)n1Cl`, the Potency in experiment [1] was 56.4 µM (active) and inactive. For the same compound, the Potency result in experiment [2], in experiment [3], in experiment [4] and in experiment [5] was “inactive” in each case.

`CCn1cc[n+](C)c1C`: the Potency result in experiment [2], in experiment [3], in experiment [4] and in experiment [5] was “inactive” throughout.

Consider `CCCC[n+]1ccccc1C`, for which the Potency entry in experiment [2], in experiment [3], in experiment [4] and in experiment [5] was “inactive” in each case.

As to `CCOP(=S)(OCC)Oc1ccc2c(C)c(Cl)c(=O)oc2c1`, the Potency in experiment [2] is 286 nM (active) and 63.3 nM (active) and 8.71 µM (active); in experiment [3] it was 2.86 µM (active) and 4.48 µM (active) and 13.8 µM (active); in experiment [4], 22.1 µM (active) and inactive.

As to `COc1ccccc1N`, the Potency result in experiment [2] and in experiment [4] was “inactive” each time. Further, the Potency in experiment [3] is 39.9 µM (active) and 32.3 µM (active) and 35.6 µM (active); in experiment [5] it was 22.4 µM (active) and inactive and 28.3 µM (active).

`Nc1ccc(Cl)cc1`: the Potency in experiment [1] is 39.9 µM (active) and 20.4 µM (active); in experiment [2], 39.9 µM (active) and 32.3 µM (active); in experiment [3], 63.3 µM (active) and 39.9 µM (active) and 57.4 µM (active). The Potency result in experiment [4] and in experiment [5] was “inactive” throughout.

On to `Nc1ccccc1`, for which the Potency result was “inactive and 40.7 µM (active)” in experiment [2]; 36.3 µM (active) and inactive and 27.5 µM (active) in experiment [3]. Also, the Potency result in experiment [4] and in experiment [5] was “inactive” in each case.

Consider `Cc1cc(Cl)ccc1N`, for which the Potency in experiment [2] was 28.9 µM (active) and 24.6 µM (active) and 25.2 µM (active); in experiment [3] it was 11.5 µM (active) and 9.8 µM (active) and 7.96 µM (active). Besides, in experiment [4], the Potency result is “inactive”.

Regarding `CNC`, the Potency result in experiment [2], in experiment [3], in experiment [4] and in experiment [5] was “inactive” each time.

In the case of `CCCCCCCCCCCCOS(=O)(=O)O`, the Potency in experiment [2] was 78.5 µM (active) and 71 µM (active) and inactive. The Potency result in experiment [3], in experiment [4] and in experiment [5] was “inactive” each time.

Regarding `Nc1ccc(-c2ccc(N)cc2)cc1`, the Potency was 35.2 µM (active) and 11.2 µM (active) and 25.2 µM (active) in experiment [2]; 19.8 µM (active) and 14.1 µM (active) and 25.2 µM (active) in experiment [3]; 7.87 µM (active) and 7.91 µM (active) and 17.8 µM (active) in experiment [5]. Also, in experiment [4], the Potency result is “inactive”.

As for `CCCCCC[n+]1ccccc1`, the Potency result in experiment [1], in experiment [2], in experiment [3], in experiment [4] and in experiment [5] was “inactive” each time.

`CCCC[n+]1cccc(C)c1`: the Potency result in experiment [2], in experiment [3], in experiment [4] and in experiment [5] was “inactive” throughout.

With `COCC(=O)N(c1c(C)cccc1C)C(C)C(=O)OC` (stereo unspecified), in experiment [2], the Potency was 70.9 µM (active) and inactive. Moreover, the Potency result in experiment [3], in experiment [4] and in experiment [5] was “inactive” in each case.

In the case of `Nc1ccc(-c2ccc(N)c(Cl)c2)cc1Cl`, the Potency in experiment [1] was 4.01 µM (active) and 3.73 µM (active) and 5.64 µM (active); in experiment [2] it was 10.1 µM (active) and 11.8 µM (active) and 12.6 µM (active); in experiment [3] it was 1.79 µM (active) and 1.48 µM (active) and 1.42 µM (active); in experiment [5], 5.05 µM (active) and 6.63 µM (active) and 7.96 µM (active). In experiment [4], the Potency result was “inactive”.

As to `CCCC[N+]1(C)CCCCC1`, the Potency result in experiment [2], in experiment [3], in experiment [4] and in experiment [5] was “inactive” each time.

As for `CCCCCCCCCCCC(=O)O`, the Potency in experiment [2] was 102 µM (active). Also, the Potency entry in experiment [3], in experiment [4] and in experiment [5] was “inactive” throughout.

Take `CC[N+]1(C)CCCC1`: the Potency entry in experiment [2], in experiment [3] and in experiment [5] was “inactive” each time. Besides, the Potency result in experiment [4] is “inactive and 21.9 µM (active)”.

Turning to `CCCC[N+]1(C)CCCC1`, the Potency result in experiment [1] is “inactive and 40.2 µM (active)”. For the same compound, the Potency result in experiment [2], in experiment [3], in experiment [4] and in experiment [5] was “inactive” throughout.

For `CCCC[n+]1ccccc1`, the Potency entry in experiment [2], in experiment [3], in experiment [4] and in experiment [5] was “inactive” throughout.

Turning to `COP(=O)(OC)OC=C(Cl)Cl`, the Potency entry in experiment [2], in experiment [4] and in experiment [5] was “inactive” throughout. Further, the Potency result in experiment [3] is “inactive and 15.4 µM (active)”.

Take `CCCCCCCCn1cc[n+](C)c1`: the Potency entry in experiment [2], in experiment [3] and in experiment [5] was “inactive” in each case. Further, in experiment [4], the Potency is 17.3 µM (active) and 21.9 µM (active) and 22.1 µM (active).

In the case of `CCCCCCCCCCCCCC[P+](CCCCCC)(CCCCCC)CCCCCC`, the Potency in experiment [1] is 25.3 µM (active) and 35.9 µM (active) and 79.6 µM (active); in experiment [2], 25.3 µM (active) and 35.9 µM (active) and 5.63 µM (active); in experiment [3] it was 35.7 µM (active) and 63.8 µM (active); in experiment [4], 552 nM (active) and 349 nM (active) and 691 nM (active); in experiment [5], 7.13 µM (active) and 7.16 µM (active) and 3.99 µM (active).
